Assay results reported in the supplement of paper PMC10849652.
Targets with a hit are over-represented here; the source holds about 7,900 in all. About 0.6% of all pairs of compound and target were hits. Unmarked numbers belong to inactive results.

Columns and labels:
Test in all cases: log2 fold change, soluble protein after heating vs DMSO (PISA); higher = thermal stabilisation; K562 cells, 10 uM, 30 min; active = over 0.2 and 3.5 SD of the protein, either way, in both replicates (recomputed)
[1] = compound: CS(=O)(=O)c1ccc(-c2cnc(N)c(C(=O)Nc3ccccc3)n2)cc1
Method in brief: (§1)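 K562 cells at 2×10^6 cells/mL were exposed to 10 μM compound for 30 min, then aliquots were heated for 3 min across 48°C-58°C, pooled, and extracted in PBS containing 0.5% NP-40 at 4°C. The supernatant after 21,000xg for 90 min was taken as soluble protein and measured by TMTpro 16plex LC-MS/MS with channel sums equalised. Thermal stability is reported relative to control samples, with values from duplicates. Fold changes are given on a log2 scale.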

crizotinib = compound: C[C@@H](Oc1cc(-c2cnn(C3CCNCC3)c2)cnc1N)c1c(Cl)ccc(F)c1Cl [crizotinib]
Method in brief: as §1

[2] = compound: C[C@@H]1COCCN1C2=NC(=NC(=C2)C3(CC3)S(=O)(=O)C)C4=C5C=CNC5=CC=C4
Method in brief: as §1

[3] = compound: C[C@H](C1=CC=C(C=C1)C(=O)NC2=C3C=CNC3=NC=C2)N
Method in brief: as §1

duvelisib = compound: C[C@H](Nc1ncnc2nc[nH]c12)c1cc2cccc(Cl)c2c(=O)n1-c1ccccc1 [duvelisib]
Method in brief: as §1

gandotinib = compound: Cc1cc(Nc2cc(CN3CCOCC3)c3nc(C)c(Cc4ccc(Cl)cc4F)n3n2)n[nH]1 [gandotinib]
Method in brief: as §1

tozasertib = compound: Cc1cc(Nc2cc(N3CCN(C)CC3)nc(Sc3ccc(NC(=O)C4CC4)cc3)n2)n[nH]1 [tozasertib]
Method in brief: as §1

[4] = compound: Cc1cc(SCc2sc(-c3ccc(C(F)(F)F)cc3)nc2C)ccc1OCC(=O)O
Method in brief: as §1

doramapimod = compound: Cc1ccc(-n2nc(C(C)(C)C)cc2NC(=O)Nc2ccc(OCCN3CCOCC3)c3ccccc23)cc1 [doramapimod]
Method in brief: as §1

ispinesib = compound: Cc1ccc(C(=O)N(CCCN)[C@@H](c2nc3cc(Cl)ccc3c(=O)n2Cc2ccccc2)C(C)C)cc1 [ispinesib]
Method in brief: as §1

bafetinib = compound: Cc1ccc(NC(=O)c2ccc(CN3CC[C@H](N(C)C)C3)c(C(F)(F)F)c2)cc1Nc1nccc(-c2cncnc2)n1 [bafetinib]
Method in brief: as §1

[5] = compound: Cc1cccc(CC(=O)N2CCc3c2ccc(-c2cn(C)c4ncnc(N)c24)c3F)n1
Method in brief: as §1

nilotinib = compound: Cc1cn(-c2cc(NC(=O)c3ccc(C)c(Nc4nccc(-c5cccnc5)n4)c3)cc(C(F)(F)F)c2)cn1 [nilotinib]
Method in brief: as §1

[6] = compound: Cc1nc(Nc2n[nH]c3c2CN(C(=O)N[C@H](CN(C)C)c2ccccc2)C3(C)C)c2sccc2n1
Method in brief: as §1

dasatinib = compound: Cc1nc(Nc2ncc(C(=O)Nc3c(C)cccc3Cl)s2)cc(N2CCN(CCO)CC2)n1 [dasatinib]
Method in brief: as §1

[7] = compound: Cc1ncc(-c2ccnc(Nc3ccc(S(C)(=O)=O)cc3)n2)n1C(C)C
Method in brief: as §1

[8] = compound: Cn1cc(-c2ccc3c(c2)CCN3C(=O)Cc2cccc(C(F)(F)F)c2)c2c(N)ncnc21
Method in brief: as §1

[9] = compound: Cn1cc(-c2ccc3nnc(C(F)(F)c4ccc5ncccc5c4)n3n2)cn1
Method in brief: as §1

tipifarnib = compound: Cn1cncc1[C@@](N)(c1ccc(Cl)cc1)c1ccc2c(c1)c(-c1cccc(Cl)c1)cc(=O)n2C [tipifarnib]
Method in brief: as §1

mubritinib = compound: FC(F)(F)c1ccc(/C=C/c2nc(COc3ccc(CCCCn4ccnn4)cc3)co2)cc1 [mubritinib]
Method in brief: as §1

Chain of UniProt Q92621 (Q92621 whole entry, looked up): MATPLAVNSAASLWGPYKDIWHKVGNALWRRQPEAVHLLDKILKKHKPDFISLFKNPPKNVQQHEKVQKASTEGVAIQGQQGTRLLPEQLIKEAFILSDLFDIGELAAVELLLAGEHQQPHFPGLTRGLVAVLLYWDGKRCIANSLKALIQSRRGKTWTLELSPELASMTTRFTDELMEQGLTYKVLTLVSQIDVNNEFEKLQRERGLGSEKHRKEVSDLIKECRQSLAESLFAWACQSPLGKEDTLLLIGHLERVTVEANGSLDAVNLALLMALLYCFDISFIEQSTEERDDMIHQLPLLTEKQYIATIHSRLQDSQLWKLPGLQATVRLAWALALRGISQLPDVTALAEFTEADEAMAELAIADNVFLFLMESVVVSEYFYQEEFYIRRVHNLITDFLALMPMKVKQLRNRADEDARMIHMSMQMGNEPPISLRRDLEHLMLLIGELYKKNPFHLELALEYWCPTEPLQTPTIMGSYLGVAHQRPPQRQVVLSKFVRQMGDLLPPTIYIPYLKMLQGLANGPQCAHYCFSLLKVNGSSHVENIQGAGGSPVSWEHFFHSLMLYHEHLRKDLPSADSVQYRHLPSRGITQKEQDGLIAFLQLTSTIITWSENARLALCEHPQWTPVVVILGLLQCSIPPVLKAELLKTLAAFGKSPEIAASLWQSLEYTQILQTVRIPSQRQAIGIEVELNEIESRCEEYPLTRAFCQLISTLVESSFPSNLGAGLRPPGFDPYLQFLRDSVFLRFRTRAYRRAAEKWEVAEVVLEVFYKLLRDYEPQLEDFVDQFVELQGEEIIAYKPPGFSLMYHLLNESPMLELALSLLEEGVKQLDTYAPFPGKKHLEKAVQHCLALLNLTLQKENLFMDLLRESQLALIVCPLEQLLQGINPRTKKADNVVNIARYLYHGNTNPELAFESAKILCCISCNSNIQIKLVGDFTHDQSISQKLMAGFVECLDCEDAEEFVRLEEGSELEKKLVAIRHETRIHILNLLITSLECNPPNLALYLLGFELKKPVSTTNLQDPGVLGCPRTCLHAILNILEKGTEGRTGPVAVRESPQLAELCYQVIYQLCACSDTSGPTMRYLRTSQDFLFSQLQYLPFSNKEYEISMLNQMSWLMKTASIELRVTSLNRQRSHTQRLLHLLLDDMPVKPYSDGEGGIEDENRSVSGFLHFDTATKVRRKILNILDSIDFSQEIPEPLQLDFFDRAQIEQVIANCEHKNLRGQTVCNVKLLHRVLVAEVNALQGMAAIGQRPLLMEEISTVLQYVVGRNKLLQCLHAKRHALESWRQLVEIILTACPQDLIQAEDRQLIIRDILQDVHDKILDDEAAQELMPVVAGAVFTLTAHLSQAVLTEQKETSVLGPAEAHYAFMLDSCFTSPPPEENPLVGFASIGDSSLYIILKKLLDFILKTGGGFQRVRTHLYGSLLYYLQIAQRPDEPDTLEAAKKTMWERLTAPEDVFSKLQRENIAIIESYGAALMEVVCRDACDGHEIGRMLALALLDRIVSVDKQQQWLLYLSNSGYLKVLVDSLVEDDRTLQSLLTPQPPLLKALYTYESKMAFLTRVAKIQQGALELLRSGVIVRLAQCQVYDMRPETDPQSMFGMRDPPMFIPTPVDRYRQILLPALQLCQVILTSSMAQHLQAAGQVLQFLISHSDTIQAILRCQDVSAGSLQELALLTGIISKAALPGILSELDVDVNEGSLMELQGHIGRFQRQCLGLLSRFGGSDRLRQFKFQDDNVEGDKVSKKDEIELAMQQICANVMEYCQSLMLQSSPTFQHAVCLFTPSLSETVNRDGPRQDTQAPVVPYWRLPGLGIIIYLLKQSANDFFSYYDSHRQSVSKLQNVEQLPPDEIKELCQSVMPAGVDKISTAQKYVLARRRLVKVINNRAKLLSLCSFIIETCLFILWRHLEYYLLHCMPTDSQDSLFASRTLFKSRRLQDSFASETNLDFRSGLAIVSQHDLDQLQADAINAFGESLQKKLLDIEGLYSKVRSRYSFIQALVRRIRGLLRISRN
Chain of UniProt O00217 (O00217 whole entry, looked up): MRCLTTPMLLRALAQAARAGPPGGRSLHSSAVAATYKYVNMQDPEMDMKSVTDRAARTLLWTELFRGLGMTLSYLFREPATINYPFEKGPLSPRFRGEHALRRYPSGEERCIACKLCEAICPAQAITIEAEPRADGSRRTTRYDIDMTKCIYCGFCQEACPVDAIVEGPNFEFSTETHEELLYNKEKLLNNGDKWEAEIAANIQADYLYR
Chain of UniProt Q9H8H0 (Q9H8H0 whole entry, looked up): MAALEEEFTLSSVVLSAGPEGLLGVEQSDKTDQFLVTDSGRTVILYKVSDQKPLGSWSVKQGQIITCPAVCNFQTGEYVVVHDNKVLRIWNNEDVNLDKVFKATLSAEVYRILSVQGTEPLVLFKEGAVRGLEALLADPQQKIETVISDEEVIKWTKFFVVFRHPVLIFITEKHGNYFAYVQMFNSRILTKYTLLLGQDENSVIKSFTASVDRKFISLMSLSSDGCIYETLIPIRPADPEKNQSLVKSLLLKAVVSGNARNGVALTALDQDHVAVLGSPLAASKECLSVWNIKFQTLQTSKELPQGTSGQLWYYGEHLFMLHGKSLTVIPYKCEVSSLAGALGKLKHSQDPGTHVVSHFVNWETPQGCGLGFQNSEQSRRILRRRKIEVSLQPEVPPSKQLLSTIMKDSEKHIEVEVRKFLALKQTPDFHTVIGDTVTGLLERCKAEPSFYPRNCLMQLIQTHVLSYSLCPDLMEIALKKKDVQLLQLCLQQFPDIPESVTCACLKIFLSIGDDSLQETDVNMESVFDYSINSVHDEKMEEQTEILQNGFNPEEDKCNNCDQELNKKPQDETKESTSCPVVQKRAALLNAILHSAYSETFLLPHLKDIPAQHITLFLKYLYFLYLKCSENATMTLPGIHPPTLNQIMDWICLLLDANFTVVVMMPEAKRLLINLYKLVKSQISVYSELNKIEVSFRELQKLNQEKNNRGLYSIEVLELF
Chain of UniProt Q13423 (Q13423 whole entry, looked up): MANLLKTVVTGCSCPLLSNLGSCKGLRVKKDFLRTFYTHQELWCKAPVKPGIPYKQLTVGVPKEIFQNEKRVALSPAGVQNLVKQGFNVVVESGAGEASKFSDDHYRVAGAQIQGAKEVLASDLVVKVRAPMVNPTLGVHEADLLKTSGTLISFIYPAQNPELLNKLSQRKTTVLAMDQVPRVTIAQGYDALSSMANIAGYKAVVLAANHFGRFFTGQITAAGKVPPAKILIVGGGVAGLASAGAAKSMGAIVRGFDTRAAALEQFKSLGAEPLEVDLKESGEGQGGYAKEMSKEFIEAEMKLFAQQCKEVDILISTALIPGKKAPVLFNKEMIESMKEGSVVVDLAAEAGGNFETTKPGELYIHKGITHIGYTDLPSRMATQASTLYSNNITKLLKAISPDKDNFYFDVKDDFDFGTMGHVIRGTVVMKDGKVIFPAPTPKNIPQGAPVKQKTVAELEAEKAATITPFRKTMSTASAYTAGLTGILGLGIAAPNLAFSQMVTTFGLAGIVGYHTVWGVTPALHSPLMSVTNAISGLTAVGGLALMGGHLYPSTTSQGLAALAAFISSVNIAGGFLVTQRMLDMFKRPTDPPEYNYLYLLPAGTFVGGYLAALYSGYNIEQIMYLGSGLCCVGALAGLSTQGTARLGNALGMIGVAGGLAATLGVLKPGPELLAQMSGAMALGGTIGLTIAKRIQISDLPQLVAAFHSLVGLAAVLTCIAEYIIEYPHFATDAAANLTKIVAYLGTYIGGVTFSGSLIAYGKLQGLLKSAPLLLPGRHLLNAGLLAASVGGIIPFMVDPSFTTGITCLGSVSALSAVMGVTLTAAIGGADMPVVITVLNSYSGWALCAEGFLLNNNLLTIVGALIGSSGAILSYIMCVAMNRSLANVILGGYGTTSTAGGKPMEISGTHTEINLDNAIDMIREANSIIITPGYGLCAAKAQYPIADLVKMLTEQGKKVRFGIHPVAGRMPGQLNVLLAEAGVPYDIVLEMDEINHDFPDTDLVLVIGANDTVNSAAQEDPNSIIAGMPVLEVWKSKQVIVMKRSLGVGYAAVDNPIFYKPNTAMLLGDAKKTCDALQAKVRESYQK
Chain of UniProt Q969V5 (Q969V5 whole entry, looked up): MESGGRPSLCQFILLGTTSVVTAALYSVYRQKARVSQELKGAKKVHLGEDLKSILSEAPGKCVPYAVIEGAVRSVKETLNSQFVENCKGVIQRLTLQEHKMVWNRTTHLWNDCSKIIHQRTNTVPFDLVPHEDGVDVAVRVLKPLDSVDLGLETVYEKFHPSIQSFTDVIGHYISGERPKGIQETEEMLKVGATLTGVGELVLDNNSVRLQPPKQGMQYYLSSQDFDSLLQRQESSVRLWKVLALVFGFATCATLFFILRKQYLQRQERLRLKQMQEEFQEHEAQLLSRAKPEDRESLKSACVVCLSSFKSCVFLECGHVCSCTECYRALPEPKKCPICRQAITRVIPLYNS
Chain of UniProt O75251 (O75251 whole entry, looked up): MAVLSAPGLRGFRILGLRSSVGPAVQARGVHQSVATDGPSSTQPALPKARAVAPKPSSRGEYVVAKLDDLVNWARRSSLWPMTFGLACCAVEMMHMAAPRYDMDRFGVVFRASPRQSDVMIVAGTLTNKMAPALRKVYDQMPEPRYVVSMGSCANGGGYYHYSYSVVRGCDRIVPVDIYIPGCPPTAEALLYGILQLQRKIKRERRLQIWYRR
Chain of UniProt Q9NXX6 (Q9NXX6 whole entry, looked up): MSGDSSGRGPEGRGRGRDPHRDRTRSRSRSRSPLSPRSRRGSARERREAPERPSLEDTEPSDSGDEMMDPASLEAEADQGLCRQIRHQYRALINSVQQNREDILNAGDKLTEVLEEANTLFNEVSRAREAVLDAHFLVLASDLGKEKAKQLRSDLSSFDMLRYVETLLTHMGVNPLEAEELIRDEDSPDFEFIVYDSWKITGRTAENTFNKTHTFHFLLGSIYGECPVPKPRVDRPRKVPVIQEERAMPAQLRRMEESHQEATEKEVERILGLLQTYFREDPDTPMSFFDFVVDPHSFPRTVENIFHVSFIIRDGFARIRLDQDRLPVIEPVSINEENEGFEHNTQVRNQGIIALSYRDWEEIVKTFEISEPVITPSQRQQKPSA

Row | Target | log2 fold change [1] | log2 fold change (crizotinib) | log2 fold change [2] | log2 fold change [3] | log2 fold change (duvelisib) | log2 fold change (gandotinib) | log2 fold change (tozasertib) | log2 fold change [4] | log2 fold change (doramapimod) | log2 fold change (ispinesib) | log2 fold change (bafetinib) | log2 fold change [5] | log2 fold change (nilotinib) | log2 fold change [6] | log2 fold change (dasatinib) | log2 fold change [7] | log2 fold change [8] | log2 fold change [9] | log2 fold change (tipifarnib) | log2 fold change (mubritinib)
1 | NDUFS8 (UniProt O00217) | 0.021 | -0.182 | 0.143 | -0.027 | 0.055 | -0.168 | -0.011 | 0.021 | -0.043 | -0.158 | -0.055 | 0.047 | -0.036 | -0.002 | -0.1 | -0.047 | 0.1 | 0.055 | -0.053 | 0.111
2 | MRPS33 (UniProt Q9Y291) | 0.041 | 0.005 | 0.005 | 0.168 | -0.034 | -0.034 | 0.02 | 0.121 | 0.034 | -0.485 (active) | 0.123 | 0.125 | -0.129 | 0.064 | 0.031 | -0.04 | -0.033 | 0.028 | -0.003 | 0.106
3 | MRPL46 (UniProt Q9H2W6) | 0.042 | 0.039 | -0.019 | 0.186 | -0.024 | 0.026 | -0.031 | 0.054 | 0.06 | -0.157 | 0.06 | 0.014 | -0.03 | -0.002 | -0.006 | -0.016 | -0.019 | 0.06 | 0.095 | -0.003
4 | MON2 isoform 5 (UniProt Q7Z3U7) | 0.044 | -0.065 | 0.081 | 0.033 | 0.173 | -0.105 | 0.011 | 0.171 | 0.077 | -0.055 | -0.001 | 0.026 | -0.053 | -0.012 | -0.132 | 0.082 | 0.008 | 0.006 | -0.071 | -0.03
5 | MTMR14 (UniProt Q8NCE2) | 0.033 | 0.069 | -0.054 | 0.014 | 0.048 | 0.144 | 0.046 | 0.079 | -0.03 | 0.061 | -0.051 | -0.089 | -0.023 | -0.04 | -0.063 | 0.016 | -0.006 | -0.084 | -0.035 | 0.058
6 | NDUFS7 (UniProt O75251) | 0.013 | -0.109 | 0.029 | -0.019 | 0.053 | -0.108 | -0.046 | 0.013 | -0.02 | -0.114 | -0.047 | 0.06 | -0.03 | 0.021 | 0.01 | -0.007 | 0.034 | 0.036 | -0.035 | 0.095
7 | OXR1 (UniProt Q8N573) | 0.02 | -0.074 | 0.014 | -0.048 | 0.063 | 0 | 0.021 | -0.011 | 0.001 | -0.095 | -0.098 | -0.063 | 0.079 | -0.004 | -0.034 | -0.023 | 0.081 | 0.013 | -0.038 | 0.05
8 | NOL11 (UniProt Q9H8H0) | -0.036 | 0.084 | -0.017 | -0.041 | 0.073 | -0.061 | -0.01 | -0.015 | -0.005 | 0.097 | -0.042 | 0.017 | -0.016 | 0.017 | 0.017 | 0.11 | -0.006 | 0.001 | 0.036 | -0.012
9 | MUL1 (UniProt Q969V5) | -0.023 | 0.038 | 0.078 | -0.006 | -0.042 | -0.018 | 0.083 | -0.02 | 0.056 | -0.01 | -0.018 | 0.042 | 0.004 | 0.044 | 0.011 | -0.059 | 0.036 | 0.016 | -0.037 | -0.023
10 | NUP205 (UniProt Q92621) | 0.001 | -0.054 | 0.002 | -0.019 | 0.018 | -0.17 | 0.025 | 0.094 | 0 | -0.018 | -0.052 | 0 | -0.042 | -0.025 | -0.133 | -0.004 | -0.005 | -0.052 | -0.072 | 0.017
11 | MRPS18B (UniProt Q9Y676) | -0.187 | -0.047 | 0.075 | 0.145 | 0.006 | -0.028 | 0.016 | 0.157 | 0.029 | -0.397 (active) | 0.125 | 0.055 | -0.154 | 0.098 | -0.024 | -0.342 | 0.005 | 0.081 | -0.059 | 0.172
12 | NDUFA9 (UniProt Q16795) | 0.007 | -0.139 | 0.079 | 0.022 | 0.006 | -0.115 | -0.038 | 0.052 | -0.031 | -0.122 | -0.019 | 0.033 | -0.056 | 0.005 | -0.127 | 0.012 | 0.002 | -0.007 | -0.033 | 0.223 (active)
13 | NSMCE4A (UniProt Q9NXX6) | 0.038 | 0.072 | -0.055 | -0.009 | 0.119 | 0.144 | 0.086 | 0.054 | 0.047 | 0.062 | -0.145 | -0.144 | 0.189 | -0.254 | -0.051 | 0.03 | 0.025 | -0.131 | 0.026 | 0.552 (active)
14 | MRPS15 (UniProt P82914) | 0.09 | -0.092 | 0.022 | 0.072 | -0.011 | -0.053 | -0.046 | 0.067 | 0.042 | -0.318 (active) | 0.126 | 0.159 | -0.33 | 0.056 | -0.046 | 0.07 | 0.05 | 0.032 | -0.105 | 0.172
15 | NNT (UniProt Q13423) | 0.031 | 0.032 | 0.047 | -0.06 | 0.025 | -0.246 (active) | 0.015 | -0.006 | -0.023 | 0.02 | -0.02 | 0.056 | -0.005 | -0.006 | -0.02 | -0.018 | 0.071 | 0.037 | -0.034 | 0.021
16 | MSH2 (UniProt P43246) | 0.057 | 0.04 | 0.056 | -0.038 | 0.08 | -0.02 | 0.072 | 0.117 | -0.067 | 0.09 | 0 | 0.04 | -0.003 | -0.103 | -0.038 | 0.034 | 0.024 | 0.035 | -0.063 | 0.156
